Test results as given in PubChem BioAssay (NCATS).
Inconclusive results are not listed. Entries that show only a call come without a potency. Unmarked numbers belong to inactive results. Active and inactive are the calls of the source. Calls come from the whole dose curve; as a rule, active = well fitted curve in the direction sought with a large enough effect; inconclusive = small, poorly fitted or top-dose-only effect, or another doubt; inactive = no such curve, though single readings can be large; an effect the other way counts as inactive or inconclusive.

Columns and labels:
Tov-21-G = experiment: Primary qHTS to identify gynecologic anti-cancer compounds using libraries of approved drugs and bioactive compounds (AID 1345084); conditions: Gynecologic cancer cell panel viability, ATPlite luminescence, 48 h; series mostly up to 57.5 µM; note: nearly all actives have a fitted effect of over 55% in size
Procedure, shortened: (§1)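 ATP-based viability (ATPlite), 1,000 cells/well, 16 h pre-incubation, 48 h compound at 37 C, 5% CO2, 15 min RT before read.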

SKOV3 = experiment: as above; conditions: Gynecologic cancer cell panel viability, ATPlite luminescence, 48 h; series mostly up to 57.5 µM
Procedure, shortened: as §1

[1] = qHTS assay to identify inhibitors of the type 1 interferon - major histocompatibility complex class I in skeletal muscle: Counter screen cell viability and HiBit confirmation (AID 1347412); conditions: iHSKM muscle cells + IFN-b, HiBiT or CellTiter-Glo, 24 h; note: nearly all actives have a fitted effect of over 60% in size
Procedure, shortened: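 Human myoblast knock-in line, 4.0 ng/ml IFN-beta stimulation, 24 h compound treatment. Endpoints: HiBiT lytic luminescence (HLA-B level) and CellTiter Glo (ATP). Dosing 12 concentrations, 3-fold steps, 46 uM highest final.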

Tov112D = experiment: Primary qHTS to identify gynecologic anti-cancer compounds using libraries of approved drugs and bioactive compounds (AID 1345084); conditions: Gynecologic cancer cell panel viability, ATPlite luminescence, 48 h; series mostly up to 57.5 µM; note: nearly all actives have a fitted effect of over 55% in size
Procedure, shortened: as §1
Potency is the fitted concentration of half-maximal effect.

COCc1c(Cl)ccc2c1CC[C@H]2c1ncc[nH]1
Potency (Tov-21-G): 10 µM (active)

Fc1ccc(-n2cc(CCCCN3CCC4(CC3)OCc3ccccc34)c3ccccc32)cc1
Potency (Tov-21-G): inactive

CCNC(=O)C#Cc1ccc2c(C(=Nc3ccc(CN(C)C)cc3)c3ccccc3)c(O)[nH]c2c1
Potency (SKOV3): 1.41 µM (active) | Potency ([1]; HiBiT): 17.6 µM (active) | Potency ([1]; Viability): 9.91 µM (active)

C=C1C(=O)OC2/C=C(\C)CC/C=C(\C)CC(OC(C)=O)C12 (stereo not drawn)
Potency (Tov-21-G): inactive | Potency (Tov112D): inactive

Cc1ccc(O)cc1Nc1ccnc(Nc2cccc(C(N)=O)c2)n1
Potency (Tov-21-G): 10 µM (active)

C=C1C(=O)OC2/C=C(/C)C3=CC(=O)C(C)(CC(OC(=O)/C(C)=C/COC(C)=O)C12)O3 (stereo not drawn)
Potency (Tov-21-G): 11.2 µM (active)

O=C(NO)c1ccc(CC(=O)N(CCO)c2ccccc2)cc1
Potency (Tov-21-G): inactive | Potency (Tov112D): inactive

Cc1cc(N2CCN(C(=O)Oc3ccc(-c4ccccc4)cn3)CC2)c2ccccc2n1
Potency (Tov-21-G): inactive | Potency (Tov112D): inactive

C[C@@H]1O[C@@H](O[C@H]2[C@@H]3C=CO[C@@H](O[C@@H]4O[C@H](CO)[C@@H](O)[C@H](O)[C@H]4O)[C@@H]3[C@@]3(CO)O[C@@H]23)[C@H](O)[C@H](OC(=O)/C=C/c2ccccc2)[C@H]1O
Potency (Tov-21-G): inactive | Potency (Tov112D): inactive

CCc1c[nH]c2ncnc(N3CC[C@](N)(CNC(=O)c4ccc(F)cc4F)C3)c12
Potency (Tov-21-G): 1 µM (active) | Potency (Tov112D): inactive

COc1cc(/C=N\NC(=O)c2ccc3c(c2)OCO3)ccc1OCc1ccccc1
Potency (Tov-21-G): inactive | Potency (Tov112D): inactive

CC1CCCC(O)CC(=O)c2c(O)cc(O)cc2CC(=O)O1 (stereo not drawn)
Potency (Tov-21-G): inactive

CCN(Cc1cc(Nc2nc(C)cn3c(-c4cn[nH]c4)cnc23)sn1)C(C)(C)CO
Potency (Tov-21-G): 0.355 µM (active)

COC1CC/C=C(\C)C(=O)Nc2cc(O)cc(c2)CC(C)CC(OC)C(O)C(C)/C=C(\C)C1OC(N)=O (stereo not drawn)
Potency (Tov-21-G): 3.98 µM (active)

Cc1cc2occ(CN(C)CCN(C)Cc3cn(-c4cccc(C(F)(F)F)c4)c4ccccc34)c(=O)c2cc1C
Potency (Tov-21-G): 28.2 µM (active)

CO[C@@H]1CC(OC2CCC3(C)C(CCC45CCC(C6=CC(=O)OC6)C(C)(CCC43)C5=O)C2)O[C@H](C)[C@@H]1O[C@@H]1O[C@H](CO[C@@H]2O[C@H](CO)[C@@H](O)[C@H](O)[C@H]2O)[C@@H](O)[C@H](O)[C@H]1O (stereo partly drawn)
Potency (Tov-21-G): 3.16 µM (active) | Potency (Tov112D): 2.82 µM (active)

CCn1c(-c2nonc2N)nc2c(C#CCO)ncc(OCCCN)c21
Potency (Tov-21-G): inactive

Cc1cc(C)c2c(c1)C(N(Cc1cc(C(F)(F)F)cc(C(F)(F)F)c1)c1nnn(C)n1)CCCN2CC1CCC(C(=O)O)CC1 (stereo not drawn)
Potency (Tov-21-G): inactive

CCc1cc(C(N)=O)ccc1-n1nc(C(C)C)c2c(-n3cnc(-c4cnn(C)c4)c3)ccnc21
Potency (Tov-21-G): 3.55 µM (active)

O=C(Nc1cccc2cccnc12)c1ccc(N2C(=O)[C@@H]3C4C=CC(C4)[C@@H]3C2=O)cc1
Potency (Tov-21-G): 31.6 µM (active)

CC(=O)Nc1cccc(-c2csc(Nc3cc(C)ccn3)n2)c1
Potency (Tov-21-G): inactive | Potency (Tov112D): inactive

O=C(NCCCNc1nc(Nc2cccc(CN3CCOCC3)c2)ncc1C1CC1)C1CCC1
Potency (Tov-21-G): 15.8 µM (active) | Potency (Tov112D): inactive

CC(C)C[C@@H]1NC(=O)[C@@H]2C[C@@]34C[C@@H]5[C@@]6(C)CCCC(C)(C)C6CC[C@@]5(C)N(c5ccccc53)[C@H]4N2C1=O (stereo partly drawn)
Potency (Tov-21-G): inactive | Potency (Tov112D): inactive

CCN1CCN(Cc2ccc(NC(=O)c3ccc(C)c(Oc4ccnc5[nH]ccc45)c3)cc2C(F)(F)F)CC1
Potency (Tov-21-G): 12.6 µM (active)

Cc1cc(N2CCOCC2)ccc1Nc1nc(NC2CCCCC2)c2[nH]cnc2n1
Potency (Tov-21-G): inactive | Potency (Tov112D): inactive

COc1ccc(CCc2nc3cc(-c4c(C)noc4C)ccc3n2CC(C)N2CCOCC2)cc1Cl (stereo not drawn)
Potency (Tov-21-G): inactive | Potency (Tov112D): inactive

Cc1sc2c(c1C)C(c1ccc(Cl)cc1)=N[C@@H](CC(=O)Nc1ccc(OCCOCCOCCOCCNc3cccc4c3C(=O)N(C3CCC(=O)NC3=O)C4=O)cc1)c1nnc(C)n1-2 (stereo partly drawn)
Potency (SKOV3): 2.82 µM (active) | activity change, negative = inhibition ([1]; Viability, at 45.9 µM (top of the series)): 0.552%

CC(CCC1(O)OC2CC3C4CC=C5CC(O[C@@H]6O[C@H](CO)[C@@H](O[C@@H]7O[C@@H](C)[C@H](O)[C@@H](O)[C@H]7O)[C@H](O)[C@H]6O[C@@H]6O[C@@H](C)[C@H](O)[C@@H](O)[C@H]6O)CCC5(C)C4CCC3(C)C2C1C)CO[C@@H]1O[C@H](CO)[C@@H](O)[C@H](O)[C@H]1O (stereo partly drawn)
activity change, negative = cytotoxicity (Tov-21-G): -14.2% [at 11.6 µM] | activity change, negative = cytotoxicity (Tov112D): -1.44% [at 11.6 µM]

CNC(=O)c1cc(Oc2ccc(NC(=O)c3cccc(C(F)(F)F)c3)cc2)ccn1
Potency (Tov-21-G): inactive | Potency (Tov112D): inactive

O=C(CCl)Nc1cccc(NC2=NS(=O)(=O)c3ccccc32)c1
Potency (Tov-21-G): inactive

C=C1CC2[C@@]3(C)C=CC(=O)C(C)(C)C3=C(O)C(=O)[C@@]2(C)C2(C(=O)OC)C(=O)C(C)OC(=O)[C@@]12C (stereo partly drawn)
Potency (Tov-21-G): inactive | Potency (Tov112D): inactive

C=C1C(=O)O[C@@H]2[C@H]3C(C)=CC(=O)C3=C(C)CC[C@@H]12
Potency (Tov-21-G): 28.2 µM (active) | Potency (Tov112D): inactive

CCC(=C(c1ccc(OCCN2CCCC2)cc1)c1ccc(OCCN2CCCC2)cc1)c1ccccc1
Potency (Tov-21-G): inactive | Potency (Tov112D): inactive

COc1cc2nc(N3CCN(C(=O)c4ccco4)C4CCCCC43)nc(N)c2cc1OC (stereo not drawn)
Potency (Tov112D): inactive

CC(=O)N1CCN(CCOc2ccc(C3CCN(C4=Nn5c(nnc5C(F)(F)F)CC4)CC3)cc2)CC1
Potency (Tov-21-G): inactive | Potency (Tov112D): inactive

O=S(=O)(NCc1cccc2ccccc12)c1cc(Cl)c(Oc2cccc(N3CCNCC3)c2)s1
Potency (Tov-21-G): inactive | Potency (Tov112D): inactive
